Assay [1] can be described thus: Cell Viability - LYMP2-012 (AID 982).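 Further: cellular ATP by luciferase luminescence where a drop means cytotoxicity; cells exposed to compound for one day before reading; nearly all actives have a fitted effect of over 55% in size.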 Further: potency means the concentration at half of the fitted maximal effect.
The nature of assay [2]: Cell Viability - LYMP2-014 (AID 983).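 Further: cells exposed to compound for 24 h at 37 °C; plate controls were DMSO only for no effect and 92 µM tetraoctylammonium bromide for full effect; nearly all actives have a fitted effect of over 50% in size.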 The gist of the method: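 Quantitative HTS in lymphoblastoid cells: 24 hr compound exposure, then CellTiter-Glo ATP luminescence. Positive control was tetraoctylammonium bromide, 6.4pM to 92 uM.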
Assay [3] is described as follows: Cell Viability - LYMP2-016 (AID 984).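 Further: cells exposed to compound for 24 hours at 37 °C; on the % scale 0 is the no-effect control and ±100 the full control effect; nearly all actives have a fitted effect of over 55% in size.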 In outline: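 Acute toxicity in a Coriell human lymphoblastoid line is scored as loss of intracellular ATP over 24 h of treatment in complete medium. CellTiter-Glo signal is fitted across concentrations with the Hill equation to give AC50.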
A short description of assay [4]: Cell Viability - LYMP2-018 (AID 985). Further: nearly all actives have a fitted effect of over 50% in size. Further: potency means the concentration at half of the fitted maximal effect. The gist of the method:
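In this qHTS viability assay, cells are treated for 24 hr and cellular ATP is quantified by luciferase-based luminescence, with tetraoctylammonium bromide as positive control.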

Assay [5] in a line: Cell Viability - LYMP2-020 (AID 986).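 Further: cells exposed to compound for 24 h at 37 °C; nearly all actives have a fitted effect of over 55% in size.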 Further: potency means the concentration at half of the fitted maximal effect. In outline: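 Cells at 2500 per well receive a 24 hr compound exposure at 37 C. Viability is measured as ATP-dependent luciferase luminescence, with AC50 modeled from qHTS concentration-response curves.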
Assay [6] in a line: Cell Viability - LYMP2-022 (AID 987). Further: nearly all actives have a fitted effect of over 55% in size. Further: potency means the concentration at half of the fitted maximal effect. In outline:
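In this qHTS cytotoxicity screen, compound titrations were incubated 24 hr at 37 C with human lymphoblastoid cells in complete medium. Luciferase-based ATP luminescence provided the viability signal.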

Assay [7] is described as follows: Cell Viability - LYMP2-024 (AID 988). Further: nearly all actives have a fitted effect of over 60% in size. Further: potency means the concentration at half of the fitted maximal effect. In outline: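 Cells at 2500 per well received compound for 24 hr after a 5 hr settling period. Viability was scored by CellTiter-Glo luminescence, with AC50 from Hill fits.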
Assay [8] can be described thus: Cell Viability - LYMP2-026 (AID 989).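 Further: cells exposed to compound for 24 h at 37 °C; on the % scale 0 is the no-effect control and ±100 the full control effect; nearly all actives have a fitted effect of over 50% in size.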 In outline: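 Acute toxicity screen in complete culture medium, with 24 hr compound exposure at 37 C. Viability read as cellular ATP via luciferase reaction, with tetraoctylammonium bromide (6.4pM to 92 uM) as positive control.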
Assay [9] is described as follows: Cell Viability - LYMP1-002 - Assay at 40 hr (AID 994). Further: nearly all actives have a fitted effect of over 60% in size. Further: potency means the concentration at half of the fitted maximal effect. In outline: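 Concentration-dependent ATP loss after 40 hr treatment at 37 C defined toxicity; AC50 values were obtained by fitting the standard Hill equation.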
Assay [10] in a line: qHTS Assay for Identification of Small Molecule Inducers of Hypoxia Response (AID 2120; active means well fitted curve in the direction sought with a large enough effect in the signal ratio, with a control signal flat, not every such curve was filed as active; the % refers to the signal ratio; further: 0% is about no effect). In outline:
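HRE-bla ME-180, 2500 cells/well, 0.5% dialyzed FBS medium; cpd titration, 17 h 37 degrees C; CCF4 2.5 h RT; Ex 405, Em 460/530 ratio -> %Activity, AC50.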
In general terms: Quantitative high-throughput screening tests each substance at several concentrations.

Assay [11] can be described thus: qHTS Assay for Lipid Storage Modulators (AID 1519; calls by dose curve; on activity change, negative = inhibition: on the % scale 0 is the no-effect control and ±100 the full control effect). Conditions: Drosophila S3 cells, BODIPY lipid droplet/cell ratio, laser cytometry, cells loaded with oleic acid. The gist of the method: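 Cells seeded at 5,000 per well were treated with compounds over a concentration series and loaded with oleic acid (400 uM, as added). Lipid droplet fluorescence (488 nm excitation, 500-530 nm channel) was read by laser-scanning cytometry and normalized to 20 uM Triacsin C.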

The target of assay [12] is Alpha-galactosidase A (Homo sapiens) (UniProt P06280). Description: Counterscreen for Glucocerebrosidase Inhibitors: qHTS Assay for Human alpha-Galactosidase at pH 4.5 (AID 992). Further: 0% is about no effect. In outline:
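Steps: enzyme (2 nM final), then compound across 0.7 nM to 77 uM, then 80 uM fluorogenic galactopyranoside substrate; incubate 20 min at room temperature; quench at pH 10; measure fluorescence at 365/440 nm.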
Background: The purpose of a counterscreen is to sort out artefacts and off-target activity.

In assay [13] the target is alpha-glucosidase (Oryza sativa, rice) (UniProt Q653V4). Description: Counterscreen for Glucocerebrosidase Inhibitors: qHTS Assay for Rice alpha-Glucosidase at pH 5.0 (AID 997).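 Further: 0% = full activity with enzyme and -100% = basal without enzyme.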 In outline: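 Endpoint fluorogenic assay at pH 5.0: compounds (0.7 nM to 77 uM) titrated against 4 nM rice enzyme and 400 uM 4-MU-alpha-glucoside for 20 min at room temperature; NaOH/glycine stop, read ex 365/em 440 nm, Hill-fitted AC50.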

[14] abbreviates: measured here: cell count channel max response.
The mark [15] stands for this setting: measured here: lipid channel max response.

Values joined by “and” are separate entries in the source; they are usually repeats but may differ in a detail not shown here. Equal values may be shown once. Records with an inconclusive call do not appear. Active and inactive are the calls of the source. Unless noted, the call rests on the fitted dose curve; in most records, active means well fitted curve in the direction sought with a large enough effect; inconclusive means small, poorly fitted or top-dose-only effect, or another doubt; inactive means no such curve, though single readings can be large; an effect the other way counts as inactive or inconclusive. Peptide text beside a SMILES is read from it.

Alpha-galactosidase A (Homo sapiens), sequence (P06280 whole entry, looked up): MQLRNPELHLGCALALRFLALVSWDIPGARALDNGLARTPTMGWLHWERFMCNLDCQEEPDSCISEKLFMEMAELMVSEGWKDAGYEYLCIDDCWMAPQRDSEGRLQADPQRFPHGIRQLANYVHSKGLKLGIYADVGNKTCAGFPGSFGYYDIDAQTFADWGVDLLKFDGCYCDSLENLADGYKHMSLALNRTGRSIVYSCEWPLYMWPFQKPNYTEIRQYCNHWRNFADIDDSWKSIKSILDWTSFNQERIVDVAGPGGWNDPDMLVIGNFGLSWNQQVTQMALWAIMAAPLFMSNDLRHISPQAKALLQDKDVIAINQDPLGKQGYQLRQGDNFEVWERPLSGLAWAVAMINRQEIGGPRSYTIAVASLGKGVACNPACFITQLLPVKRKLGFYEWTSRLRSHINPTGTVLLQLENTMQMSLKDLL

For the compound `O=S(=O)(O)O`, the Potency result in assay [1], in assay [2], in [3], in [4], in assay [5] and in assay [6] was “inactive” throughout. In addition, the Potency result in assay [7], in [8] and in [9] was “inactive” throughout. For the same compound, the result in assay [10] was inactive.

Take `CC(C)(C)NC(=O)[C@@H]1C[C@@H]2CCCC[C@@H]2CN1C[C@@H](O)[C@H](Cc1ccccc1)NC(=O)[C@H](CC(N)=O)NC(=O)c1ccc2ccccc2n1`: the Potency in assay [1], in assay [6] and in [9] was 50.1 µM (active) each time.

For the compound `CCCCC/C=C\C/C=C\CCCCCCCC(=O)O`, the Potency result in assay [1], in assay [2], in assay [3], in assay [4], in [5] and in [6] was “inactive” in each case. Also, the Potency result in assay [7], in assay [8] and in assay [9] was “inactive” throughout. Further, the compound was called inactive in assay [10].

With `CC(=O)N[C@@H](CC(=O)O)C(=O)N[C@@H](CCC(=O)O)C(=O)O` (Ac-Asp-Glu-OH), the activity change, negative = inhibition in assay [11] (at 25.7 µM (top of the series)) is -3.36% (inactive); in assay [11] (at 57.5 µM (top of the series)) it was 6.33% (inactive). Besides, the max response was -8.34% and 14.1% in [11] (setting [14]); -7.7% and 26.3% in assay [11] (setting [15]).

`CC1=C(/C=C/C(C)=C/C=C/C(C)=C/C=C/C=C(C)/C=C/C=C(C)/C=C/C2=C(C)CCCC2(C)C)C(C)(C)CCC1`: the activity change, negative = inhibition in assay [11] (at 57.5 µM (top of the series)) was 1.45% (inactive). The max response in assay [11] (setting [14]) worked out at 15.1%; in [11] (setting [15]), 17%.

As for `CC(C)=O`, the Potency result in [1], in [2], in assay [3], in [4], in [5] and in assay [6] was “inactive” each time. Also, the Potency result in [7], in [8] and in assay [9] was “inactive” each time. In [10], the outcome was inactive.

As to `O=C(O)CCC(=O)C(=O)O`, the Potency entry in [1], in assay [2], in assay [3], in [4], in assay [5] and in assay [6] was “inactive” in each case. Besides, the Potency result in assay [7], in assay [8] and in [9] was “inactive” throughout.

Regarding `Cc1ccccc1`, the Potency entry in assay [1], in assay [2], in [3], in [4], in [5] and in [6] was “inactive” each time. Moreover, the Potency result in assay [7], in assay [8] and in assay [9] was “inactive” throughout. Moreover, the outcome in assay [10] was inactive.

Consider `CCCCCCCC(=O)O`, for which the Potency result in assay [1], in assay [2], in assay [3], in assay [4], in assay [5] and in assay [6] was “inactive” throughout. The Potency result in [7], in assay [8] and in [9] was “inactive” each time. Also, the outcome in assay [10] was inactive.

On to `CN=C(NC#N)Nc1ccc(C2=NNC(=O)C[C@@H]2C)cc1`, for which the outcome in assay [12] and in assay [13] was inactive. For the same compound, the activity change, negative = inhibition in [11] (at 57.5 µM (top of the series)) was -3.97% (inactive). For the same compound, the max response in assay [11] (setting [14]) was -17.4%; in assay [11] (setting [15]), -20.4%.

For `IC(I)I`, the Potency entry in assay [1], in [2], in assay [3], in assay [4], in assay [5] and in assay [6] was “inactive” in each case. The Potency entry in assay [7], in assay [8] and in assay [9] was “inactive” each time. Besides, the outcome in [10] was inactive.

With `CC1=C(/C=C/C(C)=C/C=C/C(C)=C/CO)C(C)(C)CCC1`, the Potency in assay [1] is 50.1 µM (active); in assay [4], 50.1 µM (active); in [5], 50.1 µM (active); in assay [6] it was 39.8 µM (active); in [7] it was 50.1 µM (active). Also, in assay [10], the result was inactive.

Values taken from PubChem BioAssay (NCATS).
